The structures appear in SMILES notation. Entries with a potency or affinity are not part of this list.

For one assay, the system named is Klebsiella pneumoniae. The note with it: Concentration 20 uM; ASSAY_TEST Inhibition of Bacterial Growth; detection method Absorption (OD600); MEDIA CAMHB; plate type 384well; NBS; CORNING #3640; time 18 hr.
For the next assay, the system named is Candida albicans. As to conditions: 20 µM.
The subject of the next assay is Cryptococcus neoformans. The note with it: Concentration 20 uM; ASSAY_TEST Inhibition of Fungal Growth; detection method Resazurin; Absorption (OD600-OD570); plate type 384well; NBS; CORNING #3640. On the technique in general: The colour change of resazurin is a common sign of viable cells or microbes.

Broadly, the Inhibition is the change of the read-out against control, counted positive when it falls. Take `c1cc(C2=NCCN2)cc(-c2cc(-c3ccc(C4=NCCN4)cc3)no2)c1`: the Inhibition was 11.59% with Klebsiella pneumoniae, 2.32% in the assay on Candida albicans and -10.15% in the assay on Cryptococcus neoformans.
The corresponding values for `OC[C@H]1O[C@@H](n2c3ccc(Cl)cc3c3c(-c4cc5ccccc5o4)ncnc32)C(O)[C@H]1O` (stereo partly specified) are 8.56%, 8.5% and 3.55%.
Regarding `Cc1nn(C)cc1C(C)Nc1nncc(-c2ccc(C(F)(F)F)cc2)n1` (stereo unspecified), the Inhibition in the assay with Klebsiella pneumoniae was 3.18%; with Candida albicans, 3.9%; with Cryptococcus neoformans it was -5.79%.
With `CS(=O)(=O)c1ccccc1C(=O)N(Cc1ccccc1)c1ccccc1`, the Inhibition in the assay on Klebsiella pneumoniae is 9.63%; with Candida albicans, 3.84%; in the assay with Cryptococcus neoformans it was -8.51%.
The corresponding values for `CC(C)n1nc(-c2cc3c(Cl)cccc3[nH]2)c2c(N)ncnc21` are 6.59%, 5.11% and -4.09%.
The corresponding values for `Cc1ccccc1C(=O)N1N=C(Nc2ccccc2)SC1(C)C` are 6.87%, 4% and -7.29%.
The corresponding values for `Cc1ccc2[nH]c(C3CCCNC3)c(-c3ccncc3)c2c1.Cl.Cl` (stereo unspecified) are -25.08%, 4.63% and 1.08%.
In the case of `CS(=O)(=O)c1ccc(C(=O)N(CC2CCCO2)c2nc3ccccc3s2)cc1[N+](=O)[O-]` (stereo unspecified), the Inhibition in the assay with Klebsiella pneumoniae is 7.4%; with Candida albicans, 3.23%; in the assay on Cryptococcus neoformans it was -10.33%.
On to `COc1ccc(CN2CCOc3ccc(C(C)(O)CN(C)C)cc3C2)cc1C` (stereo unspecified), for which the Inhibition in the assay on Klebsiella pneumoniae was 16.19%; in the assay on Candida albicans, 4.72%; in the assay with Cryptococcus neoformans, -11.35%.
The corresponding values for `O=C(NC1CC1)c1ccc(CSCc2ccccc2Cl)o1` are 1.21%, 7.77% and -0.4%.
The corresponding values for `CN1CCN(c2nccc3[nH]c(-c4cccc(F)c4)cc23)CC1` are 12.23%, 5.85% and 5.1%.
The corresponding values for `Cc1nc2ccccn2c1C(=O)NCc1ccc(Cl)cc1` are 17.8%, 2.86% and -5.69%.
With `Cc1[nH]c2cc(F)cc(F)c2c(=O)c1-c1ccc(Oc2ccc(OC(F)(F)F)cc2)cc1`, the Inhibition with Klebsiella pneumoniae is 5.11%; with Candida albicans, 3.94%; in the assay on Cryptococcus neoformans, -10.28%.
Take `CCc1nc2ccc(C(=O)NCc3ccc4c(c3)OCO4)cn2c1N(C)Cc1cccs1`: the Inhibition was 5.86% in the assay on Klebsiella pneumoniae, 3.04% with Candida albicans and -6.4% in the assay with Cryptococcus neoformans.
The corresponding values for `Cc1ccc2oc(-c3cc(NC(=O)Cc4ccccc4)ccc3Cl)nc2c1` are 6.29%, 14.6% and -8.89%.
In the case of `Cc1cc(NCC(C)C)c2[nH]nc(-c3ccccc3)c2n1`, the figures for the Inhibition in the assay with Klebsiella pneumoniae, in the assay on Candida albicans and with Cryptococcus neoformans were 16.32%, 0.11% and -5.87%, respectively.
The corresponding values for `COc1ccc(Cn2cnc3c(-c4ccco4)nc(Cl)nc32)cc1` are 18.21%, 6.94% and -6.4%.
The corresponding values for `O=C(Nc1cnc2ccccc2c1)c1cccc(-n2cnnn2)c1` are 8.59%, 4.47% and -9.7%.
On to `O=C1[C@@H](Oc2ccccc2)[C@@H](c2ccc(Cl)cc2)N1CCn1cnc2c(NCc3ccccc3)ncnc21`, for which the Inhibition is 2.13% in the assay with Klebsiella pneumoniae, 33.5% in the assay on Candida albicans and -6.99% with Cryptococcus neoformans.
The corresponding values for `COc1ccc(Oc2ccc([C@@H](C)N(C)c3ncc4c(N)nc(N)nc4n3)cc2)cc1` are 18.87%, 5.99% and -6.67%.
`Cc1cc(Nc2ccc(C(F)(F)F)cc2)n2ccnc2n1`: the Inhibition with Klebsiella pneumoniae was found to be 6.21%; with Candida albicans it was 3.67%; with Cryptococcus neoformans it was 2.17%.
The corresponding values for `CCn1ncc2c(NC3CCOCC3)c(CNC(=O)c3ccnn3C)c(C)nc21` are -4.12%, 0.07% and -8.07%.
`CN(C)CCNC(=O)N1CCCN(c2ncnc3cc(-c4ccccc4)sc23)CC1`: the Inhibition in the assay on Klebsiella pneumoniae is 15.92%; with Candida albicans, 2.85%; with Cryptococcus neoformans it was -8.19%.
As to `CNc1cc(C)nc(C2CN(C(=O)c3n[nH]c4ccccc34)CCO2)c1` (stereo unspecified), the Inhibition in the assay on Klebsiella pneumoniae was 20.78%; in the assay on Candida albicans, 2.95%; in the assay with Cryptococcus neoformans it was -9.16%.
For the compound `CN(C)c1cc(NC(=O)Nc2ccccc2)c2ccccc2n1`, the values for the Inhibition in the assay with Klebsiella pneumoniae, in the assay with Candida albicans and in the assay with Cryptococcus neoformans were -9.89%, 5.61% and -2.57%, respectively.
Consider `CCC(Sc1nc2ccccc2o1)C(=O)Nc1nccs1` (stereo unspecified), for which the Inhibition is 14.47% in the assay with Klebsiella pneumoniae, 9.07% in the assay with Candida albicans and -15.51% in the assay on Cryptococcus neoformans.
The corresponding values for `COc1ccc(N(CCc2cccc(C)n2)C(C)=O)cc1` are 13.85%, 2.97% and -4.26%.
The corresponding values for `COc1ccccc1OCCCCn1c(C2CC2)nc2ccccc21` are 10.24%, 1.96% and -4.4%.
The corresponding values for `O=C(NC1CC1)c1ccc(N2CCC(Cc3ccccc3)CC2)nc1` are 19.39%, 4.1% and -7.07%.
As to `Cc1nnc(NC(=O)c2cn(-c3ccccc3)nc2-c2ccccc2C)o1`, the Inhibition is 13% in the assay on Klebsiella pneumoniae, 4.27% in the assay with Candida albicans and -7.03% with Cryptococcus neoformans.
Turning to `CCOc1ccc(-c2nc(CNCCc3ccc(F)cc3)cs2)cc1`, the values for the Inhibition with Klebsiella pneumoniae, in the assay on Candida albicans and in the assay with Cryptococcus neoformans were 12.06%, 7.53% and -5.87%, respectively.
For the compound `Clc1ccc(Cl)c(CO[C@H]2CCCC[C@@H]2n2ccnc2)c1`, the Inhibition in the assay with Klebsiella pneumoniae worked out at 15.52%; with Candida albicans, 2.99%; in the assay with Cryptococcus neoformans it was 2.84%.

The values are drawn from ChEMBL document CHEMBL4513149, “CO-ADD screening of MMV (CH) - MMV compounds” (2021).
